Test results as given in PubChem BioAssay (EPA / NIEHS).
Activity calls are given as the source filed them. How the source made its calls: active means hit-call score of the fitted dose curve at least 0.9, where 1 is the maximum; inactive means score below 0.9.

Columns and labels:
Settings in all cases: mRNA level, 48 h; actives raise or lower the signal
[1] = read-out: Ezrin (EZR), EZR (gene 7430); experiment: LTEA_HepaRG_EZR: Life Technologies and Expression Analysis (LTEA) Assay for Ezrin (EZR) using HepaRG (AID 2283491)
In short: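 Differentiated human HepaRG cells, 48 h after plating, were exposed in serum-free induction medium for 48 hours to eight half-log concentrations up to 100 uM in 0.5% DMSO. EZR mRNA was measured by TaqMan qRT-PCR, normalized to ACTB, GAPDH and POLR2A, and fitted bidirectionally against DMSO.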

CYP3A5 (gene 1577) = experiment: LTEA_HepaRG_CYP3A5: Life Technologies and Expression Analysis (LTEA) Assay for CYP3A5 using HepaRG (AID 2283493)
In short: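 Readout was CYP3A5 mRNA by qRT-PCR. HepaRG cultures were exposed for 48 h in serum-free induction medium to chemicals at up to 100 uM, and responses were fitted in both directions relative to DMSO vehicle.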

[2] = read-out: Fatty Acid-Binding Protein 1 (FABP1), FABP1 (gene 2168); experiment: LTEA_HepaRG_FABP1: Life Technologies and Expression Analysis (LTEA) Assay for Fatty Acid-Binding Protein 1 (FABP1) using HepaRG (AID 2283494)
In short: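 qRT-PCR readout of FABP1 transcript (normalized to three housekeeping genes) after 48 h chemical exposure of HepaRG cells; eight concentrations, half-log steps, max 100 uM, 0.5% DMSO vehicle; gain or loss fitted relative to DMSO baseline.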

[3] = read-out: Cytochrome P450 4A22 (Homo sapiens) (UniProt Q5TCH4); experiment: LTEA_HepaRG_CYP4A22: Life Technologies and Expression Analysis (LTEA) Assay for Cytochrome P450 4A22 (CYP4A22) using HepaRG (AID 2283495)
In short: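 Differentiated HepaRG cells in serum-free induction medium exposed 48 h in duplicate to eight half-log concentrations up to 100 uM in 0.5% DMSO. CYP4A22 mRNA quantified by TaqMan qRT-PCR, normalized to ACTB, GAPDH and POLR2A; bidirectional fit versus DMSO.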

[4] = read-out: Cytochrome P450 7A1 (Homo sapiens) (UniProt P22680); experiment: LTEA_HepaRG_CYP7A1: Life Technologies and Expression Analysis (LTEA) Assay for Cytochrome P450 7A1 (CYP7A1) using HepaRG (AID 2283496)
In short: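 Using 0.5% DMSO as vehicle and baseline, chemicals were tested in duplicate over an 8-point range from 100 uM on HepaRG cells for 48 h; qRT-PCR signals were normalised to ACTB, GAPDH and POLR2A.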

[5] = read-out: Glutathione S-Transferase (GSTA2), GSTA2 (gene 2939); experiment: LTEA_HepaRG_GSTA2: Life Technologies and Expression Analysis (LTEA) Assay for Glutathione S-Transferase (GSTA2) using HepaRG (AID 2283497)
In short: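 qRT-PCR readout of GSTA2 transcript, normalized to three housekeeping genes, fitted bidirectionally against 0.5% DMSO baseline. Differentiated HepaRG cells received compound for 48 h at 8 concentrations (top 100 uM, half-log steps).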

[6] = read-out: Glutamate-cysteine ligase catalytic (GCLC), GCLC (gene 2729); experiment: LTEA_HepaRG_GCLC: Life Technologies and Expression Analysis (LTEA) Assay for Glutamate-cysteine ligase catalytic (GCLC) using HepaRG (AID 2283498)
In short: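 HepaRG, 48 h exposure, 8-pt half-log series from 100 uM, 0.5% DMSO vehicle; TaqMan qRT-PCR for GCLC mRNA, housekeeping-normalized; bidirectional curve fit vs DMSO baseline.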

[7] = read-out: growth arrest and DNA damage 45 (GADD45G), GADD45G (gene 10912); experiment: LTEA_HepaRG_GADD45G: Life Technologies and Expression Analysis (LTEA) Assay for growth arrest and DNA damage 45 (GADD45G) using HepaRG (AID 2283499)
In short: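 Differentiated human HepaRG cells, 48 h post-plating, exposed 48 h in serum-free induction medium to 8 half-log concentrations (top 100 uM, 0.5% DMSO) in duplicate. GADD45G mRNA measured by Fluidigm TaqMan qRT-PCR, normalized to ACTB, GAPDH, POLR2A; bidirectional fit versus DMSO.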

[8] = read-out: Glutamate-cysteine ligase regulatory (GCLM), GCLM (gene 2730); experiment: LTEA_HepaRG_GCLM: Life Technologies and Expression Analysis (LTEA) Assay for Glutamate-cysteine ligase regulatory (GCLM) using HepaRG (AID 2283500)
In short: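 In this multiplexed HepaRG gene-expression assay, GCLM mRNA change after 48 h treatment (8 concentrations, max 100 uM) was scored against DMSO by bidirectional curve fitting.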

[9] = read-out: Glutathione S-transferase M3 (GSTM3), GSTM3 (gene 2947); experiment: LTEA_HepaRG_GSTM3: Life Technologies and Expression Analysis (LTEA) Assay for Glutathione S-transferase M3 (GSTM3) using HepaRG (AID 2283501)
In short: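 Differentiated human HepaRG cells were exposed in duplicate for 48 h in serum-free induction medium, 8 points from 100 uM top in half-log steps, 0.5% DMSO. GSTM3 mRNA was measured by TaqMan qRT-PCR, normalized to ACTB, GAPDH and POLR2A; bidirectional fit versus DMSO.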

[10] = read-out: Heat shock 70 kDa protein 1 (HSPA1A), gene 3303; experiment: LTEA_HepaRG_HSPA1A: Life Technologies and Expression Analysis (LTEA) Assay for Heat shock 70 kDa protein 1 (HSPA1A) using HepaRG (AID 2283502)
In short: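 An oxidative-stress marker readout: HepaRG cells treated 48 h in duplicate with an eight-point series (highest 100 uM) had HSPA1A mRNA quantified by TaqMan qRT-PCR. Activity was fitted in both directions using 0.5% DMSO as baseline.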

[11] = read-out: 3-Hydroxy-3-Methylglutaryl-CoA Synthase 2 (HMGCS2), HMGCS2 (gene 3158); experiment: LTEA_HepaRG_HMGCS2: Life Technologies and Expression Analysis (LTEA) Assay for 3-Hydroxy-3-Methylglutaryl-CoA Synthase 2 (HMGCS2) using HepaRG (AID 2283504)
In short: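 Human HepaRG cells in serum-free induction medium were exposed in duplicate for 48 h to 8-point half-log series from 100 uM top in 0.5% DMSO. HMGCS2 mRNA measured by TaqMan qRT-PCR, normalised to ACTB, GAPDH, POLR2A; bidirectional fit versus DMSO.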

HGF (gene 3082) = experiment: LTEA_HepaRG_HGF: Life Technologies and Expression Analysis (LTEA) Assay for Hepatocyte Growth Facto (HGF) using HepaRG (AID 2283505)
In short: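 Differentiated HepaRG cells in serum-free induction medium exposed 48 h in duplicate, 8 half-log concentrations from 100 uM in 0.5% DMSO. HGF mRNA by qRT-PCR, normalised to ACTB, GAPDH, POLR2A; bidirectional fitting.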

[12] = read-out: Intercellular Adhesion Molecule 1 (ICAM1), ICAM1 (gene 3383); experiment: LTEA_HepaRG_ICAM1: Life Technologies and Expression Analysis (LTEA) Assay for Intercellular Adhesion Molecule 1 (ICAM1) using HepaRG (AID 2283507)
In short: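 Differentiated human HepaRG cells in serum-free induction medium exposed 48 h in duplicate to 8 half-log concentrations (top 100 uM, 0.5% DMSO). ICAM1 mRNA quantified by TaqMan qRT-PCR, normalized to ACTB, GAPDH and POLR2A; bidirectional fitting versus DMSO.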

[13] = read-out: Insulin-like growth factor-binding protein 1 (IGFBP1), IGFBP1 (gene 3484); experiment: LTEA_HepaRG_IGFBP1: Life Technologies and Expression Analysis (LTEA) Assay for Insulin-like growth factor-binding protein 1 (IGFBP1) using HepaRG (AID 2283508)
In short: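 HepaRG cells, plated 48 h then switched to serum-free induction medium, exposed in duplicate for 48 h to 8-point half-log series from 100 uM in 0.5% DMSO. mRNA measured by qRT-PCR, normalized to ACTB/GAPDH/POLR2A; bidirectional fit versus DMSO.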

[14] = read-out: Interleukin 6 (IL6), IL6 (gene 3569); experiment: LTEA_HepaRG_IL6: Life Technologies and Expression Analysis (LTEA) Assay for Interleukin 6 (IL6) using HepaRG (AID 2283509)
In short: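 qRT-PCR read-out of IL6 transcript, normalized to three housekeeping genes, after 48 h chemical exposure of HepaRG cells; 8-point half-log series, top 100 uM, 0.5% DMSO vehicle. Bidirectional curve fitting against DMSO baseline.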

[15] = read-out: Interleukin 6 Receptor (IL6R), IL6R (gene 3570); experiment: LTEA_HepaRG_IL6R: Life Technologies and Expression Analysis (LTEA) Assay for Interleukin 6 Receptor (IL6R) using HepaRG (AID 2283510);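 on AC50: TaqMan qRT-PCR signal normalized to ACTB GAPDH and POLR2A housekeeping genes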
In short: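 In this HepaRG screen, test chemicals act on cells for 48 h at up to 100 uM (eight half-log points, duplicate wells). IL6R expression is quantified by qRT-PCR after normalization to ACTB, GAPDH and POLR2A, with DMSO as baseline.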

[16] = read-out: Cytochrome P450 3A7 (Homo sapiens) (UniProt P24462); experiment: LTEA_HepaRG_CYP3A7: Life Technologies and Expression Analysis (LTEA) Assay for CYP3A7 using HepaRG (AID 2283492)
In short: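 Differentiated HepaRG cells in serum-free induction medium exposed 48 h in duplicate to 8-point half-log series from 100 uM top in 0.5% DMSO. CYP3A7 mRNA by qRT-PCR, normalized to ACTB/GAPDH/POLR2A, bidirectional fit versus DMSO.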

[17] = read-out: Insulin Like Growth Factor 1 (IGF1), IGF1 (gene 3479); experiment: LTEA_HepaRG_IGF1: Life Technologies and Expression Analysis (LTEA) Assay for Insulin Like Growth Factor 1 (IGF1) using HepaRG (AID 2283506)
In short: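 Endpoint: IGF1 mRNA change by qRT-PCR, housekeeping-normalized, fitted bidirectionally relative to 0.5% DMSO vehicle. Human HepaRG cells were treated 48 h in serum-free induction medium, eight half-log concentrations topping at 100 uM.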

[18] = read-out: Hypoxia-inducible factor 1-alpha (Homo sapiens) (UniProt Q16665); experiment: LTEA_HepaRG_HIF1A: Life Technologies and Expression Analysis (LTEA) Assay for Hypoxia-inducible factor 1 (HIF1A) Trancription factor using HepaRG (AID 2283503)
In short: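 Gain- or loss-of-signal HIF1A mRNA changes are fitted against a DMSO baseline. HepaRG cultures receive eight concentrations, highest 100 uM, for 48 h in serum-free induction medium with 0.5% DMSO.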

Measured: AC50

Chain of Cytochrome P450 3A7 (Homo sapiens) (P24462 whole entry, looked up): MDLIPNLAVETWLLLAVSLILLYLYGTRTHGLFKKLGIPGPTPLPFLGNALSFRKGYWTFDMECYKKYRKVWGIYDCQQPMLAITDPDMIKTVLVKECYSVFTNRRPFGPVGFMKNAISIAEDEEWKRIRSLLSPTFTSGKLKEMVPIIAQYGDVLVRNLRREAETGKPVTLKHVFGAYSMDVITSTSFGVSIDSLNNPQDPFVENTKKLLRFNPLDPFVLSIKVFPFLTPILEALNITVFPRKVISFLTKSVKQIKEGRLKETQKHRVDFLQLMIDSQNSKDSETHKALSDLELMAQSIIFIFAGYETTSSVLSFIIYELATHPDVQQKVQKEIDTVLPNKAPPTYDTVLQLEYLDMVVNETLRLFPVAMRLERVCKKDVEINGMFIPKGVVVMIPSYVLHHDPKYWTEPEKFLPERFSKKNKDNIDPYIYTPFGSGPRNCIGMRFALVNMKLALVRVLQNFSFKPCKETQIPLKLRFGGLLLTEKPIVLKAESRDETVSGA
Chain of Hypoxia-inducible factor 1-alpha (Homo sapiens) (Q16665 whole entry, looked up): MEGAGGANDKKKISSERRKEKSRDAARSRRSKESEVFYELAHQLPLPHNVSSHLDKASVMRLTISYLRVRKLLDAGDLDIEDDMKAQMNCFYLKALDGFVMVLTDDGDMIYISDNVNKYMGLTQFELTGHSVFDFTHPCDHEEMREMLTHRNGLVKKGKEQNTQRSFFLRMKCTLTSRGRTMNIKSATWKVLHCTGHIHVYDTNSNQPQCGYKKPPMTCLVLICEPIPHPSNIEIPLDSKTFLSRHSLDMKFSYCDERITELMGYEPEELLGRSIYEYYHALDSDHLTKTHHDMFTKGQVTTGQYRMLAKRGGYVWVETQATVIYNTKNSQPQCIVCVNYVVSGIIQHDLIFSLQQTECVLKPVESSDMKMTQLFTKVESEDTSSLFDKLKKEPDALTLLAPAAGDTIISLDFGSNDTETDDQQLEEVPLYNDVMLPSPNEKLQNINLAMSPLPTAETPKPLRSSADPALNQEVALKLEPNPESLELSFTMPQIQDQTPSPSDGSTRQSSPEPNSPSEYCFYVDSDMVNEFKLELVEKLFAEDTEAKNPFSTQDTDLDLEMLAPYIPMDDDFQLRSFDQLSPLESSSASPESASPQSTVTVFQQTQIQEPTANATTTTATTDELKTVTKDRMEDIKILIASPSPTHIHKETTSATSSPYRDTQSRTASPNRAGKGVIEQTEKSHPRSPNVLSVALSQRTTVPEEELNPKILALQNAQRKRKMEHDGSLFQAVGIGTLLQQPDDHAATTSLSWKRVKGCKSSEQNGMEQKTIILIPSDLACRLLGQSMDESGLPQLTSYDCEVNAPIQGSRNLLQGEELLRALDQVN

O=c1c(O)c(-c2ccc(O)c(O)c2)oc2cc(O)cc(O)c12
not listed: [16] | [17] | [18]
inactive: all other assays above

CCCc1cc(=O)[nH]c(=S)[nH]1
not listed: [9] | [18]
inactive: all other assays above

FC(F)(F)C(F)(F)C(F)(F)C(F)(F)C(F)(F)C(F)(F)CCI
not listed: [9] | [11]
inactive: all other assays above

COCCOC[C@H](CC1(C(=O)NC2CCC(C(=O)O)CC2)CCCC1)C(=O)Oc1ccc2c(c1)CCC2 (some centres not stated)
not listed: [9] | [11]
inactive: all other assays above

NC(=O)Cn1c(=O)cc(CCN2CCN(c3nccc4sccc34)CC2)c2ccc(F)cc21
active: [2] 12.3 µM | [3] 62.7 µM | [4] 21.5 µM | [5] 50 µM | [7] 83.8 µM | [10] 21.9 µM | [18] 13.1 µM | [12] 50 µM | [13] 76.6 µM
inactive: [1] | [16] | CYP3A5 (gene 1577) | [6] | [8] | HGF (gene 3082) | [17] | [14] | [15]

Cc1nc(C)nc(N2C[C@@H](C)N(c3ccnc([C@@H](C)O)n3)[C@@H](C)C2)n1
active: [16] 13.8 µM | [3] 0.682 µM | [5] 25 µM | HGF (gene 3082) 15.3 µM
not listed: [9] | [11] | [13]
inactive: all other assays above

CC1(C)CC(N=C=O)CC(C)(CN=C=O)C1 (configuration not stated)
active: [2] 26.2 µM
not listed: [9] | [11]
inactive: all other assays above

Cc1cccc(Nc2cc(Cl)nc(SCC(=O)O)n2)c1C
active: [2] 16.7 µM | [3] 16.7 µM | [4] 19.5 µM | [11] 6.99 µM
not listed: [16] | [18]
inactive: all other assays above

C[C@]12C=CC(=O)C=C1CC[C@@H]1[C@@H]2C(=O)C[C@@]2(C)[C@H]1CC[C@]2(O)C(=O)CO
not listed: CYP3A5 (gene 1577) | [3] | [4] | [7] | [9] | [11] | [16]
inactive: all other assays above

CC(=O)OCCOCCOCCOC(C)=O
not listed: [9] | [11] | [13]
inactive: all other assays above

CCCCCCCCCCC
not listed: [9] | [11] | [13]
inactive: all other assays above

CCCCCCCCCCCCCCCC
not listed: [9] | [11] | [13]
inactive: all other assays above

Cc1nc(-c2ccc3c(c2)CCN(CCC2CCC(NC(=O)/C=C/c4ccc(F)cc4)CC2)CC3)no1 (configuration not stated)
not listed: [9] | [13]
inactive: all other assays above

CC(C)(C)c1cc(O)c(C(C)(C)C)cc1O
inactive: [1] | [6] | [7] | [8] | [10] | HGF (gene 3082)
active: [2] 94.3 µM | [5] 77.8 µM | [9] 50 µM | [18] 78.5 µM | [17] 82.4 µM | [12] 50 µM | [13] 50 µM | [14] 75.7 µM | [15] 77.6 µM

CCOC(=O)CCC(=O)OCC
active: [10] 88.6 µM
not listed: [9] | [13]
inactive: all other assays above
